Molecular target: GST-WRKY1(266-371) (Arabidopsis thaliana, UniProt Q9SI37 266-371)
Assay: universal protein binding microarray (PBM); transcription factors of Arabidopsis thaliana; high values mean tight binding
Conditions: protein: recombinant; tags: GST; dsDNA, one strand shown
Procedure, shortened: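 Protein amounts were determined by A280 or anti-GST western blot after glutathione–Sepharose 4B purification of GST-tagged proteins induced in cells, with zinc acetate included for zinc-finger proteins. Duplicate runs at 200 to 500 nM final were done on custom all-10-mer Agilent 4 × 180K arrays made double-stranded by primer extension. The normalised enrichment score (E-score) over gapped and ungapped 8-mers is the measure of binding.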

Sequence of GST-WRKY1(266-371) (Q9SI37 266-371): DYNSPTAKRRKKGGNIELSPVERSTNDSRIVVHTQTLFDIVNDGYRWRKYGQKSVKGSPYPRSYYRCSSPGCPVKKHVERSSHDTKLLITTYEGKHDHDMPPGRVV

Row | Sequence | binding signal [E-score]
1 | CCGCTGAC | 0.414
2 | CCTGGTCA | 0.454
3 | CCGGGTCA | 0.443
4 | GACCGGTC | 0.445
5 | CTGACCGA | 0.439
6 | CTGACCAG | 0.444
7 | GCTCTGAC | 0.403
8 | CAGGTCAA | 0.484
9 | AGTCTTCG | 0.427
10 | GGTCAGCA | 0.456
11 | CAGTCAGC | 0.406
12 | CGAAGACC | 0.436
13 | AGTCAGCC | 0.415
14 | GCTGACTA | 0.417
15 | CTAGGTCA | 0.428
16 | GAGTCAGA | 0.419
17 | CAAGACCG | 0.405
18 | ATGCTGAC | 0.41
19 | CCATTGAC | 0.473

Row | Sequence | binding signal [E-score]
20 | GTGGACCA | 0.418
21 | CGATTGAC | 0.443
22 | GACGGTCA | 0.462
23 | GGGTCAGA | 0.432
24 | CCGAGTCA | 0.409
25 | ATAGGTCA | 0.409
26 | ACTCTGAC | 0.437
27 | ACAGGTCA | 0.443
28 | ACCGGTCA | 0.463
29 | CAGGTCAG | 0.418
30 | GACTTTGA | 0.432
31 | GCTTTGAC | 0.466
32 | CGGGTCAA | 0.487
33 | CGGTCAGC | 0.458
34 | CAAGGTCA | 0.425
35 | AGTCAGAG | 0.44
36 | AGTCAGCG | 0.453
37 | TGACCGCA | 0.429
38 | CCAGGTCA | 0.408
